A short description of assay [1]: High-throughput drug toxicity screening in the BPDCN cell line Cal-1 (AID 1224825; call rule not given here). The following applies: Cal-1 BPDCN cell viability, qHTS; at 45.8 µM (top of the series) unless noted. A digest of the protocol:
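Viability of the BPDCN line Cal-1 is measured as ATP-based luminescence (CellTiter-Glo) following 48 h incubation with compounds. Percent activity uses DMSO-treated wells as 100% and 9.2 uM bortezomib as 0%.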

The nature of assay [2]: qHTS assay for measurement of the activity of small molecule inhibitors on Zika virus induced Caspase-3 activity in human iPSC derived neural progenitor cells (hNPCs) (AID 1224857). Also: % of control where 0% means no effect; nearly all actives have a fitted effect of over 65% in size. A digest of the protocol:
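Percent inhibition of virus-induced caspase-3/7 luminescence (Caspase-Glo), scaled between uninfected cells and Zika-infected cells. hNPCs received compound 1 hr before ZIKV at 2 FFU/cell, with 6 hours infection at 37 C.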

A short description of assay [3]: qHTS assay for measurement of the activity of small molecule inhibitors on Zika virus induced Caspase-3 activity in human astrocytoma cells (AID 1224859).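 Also: plate controls were ZIKV-infected untreated cells for no effect and uninfected cells for full effect.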 The method in brief:
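Luminescent caspase-3/7 read-out (30 min reagent, room temperature) in human SNB-19 cells infected 6 h with ZIKV (2 FFU/cell) after 1 h compound pre-incubation; Data were normalised to uninfected and infected wells.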

The nature of assay [4]: qHTS Screen of the MIPE 4.0 Collection Against Ewings Sarcoma (RDES) (AID 1259252). Also: nearly all actives have a fitted effect of over 35% in size. Also: potency is read from the fitted curve at half-maximal effect. The method in brief:
(§1)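 Here, cells in 5% FBS RPMI were exposed for two days (48 h) to compound dilutions added four hours after plating. ATP-based CellTiter-Glo luminescence measured viability, normalized to vehicle and no-cell blanks.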

Assay [5] can be described thus: qHTS Screen of the MIPE 4.0 Collection Against Ewings Sarcoma (TC71) (AID 1259253). Also: nearly all actives have a fitted effect of over 40% in size. Also: potency is read from the fitted curve at half-maximal effect. The method in brief: as §1
A short description of assay [6]: qHTS Screen of the MIPE 4.0 Collection Against Ewings Sarcoma (EW8) (AID 1259255). Also: nearly all actives have a fitted effect of over 35% in size. Also: potency is read from the fitted curve at half-maximal effect.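 As to viability: 100% = DMSO-treated cells and 0% = medium-only wells without cells.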 A digest of the protocol: as §1
A short description of assay [7]: qHTS Screen of the MIPE 4.0 Collection Against Ewings Sarcoma (TC32) (AID 1259256). Also: nearly all actives have a fitted effect of over 45% in size. Also: potency is read from the fitted curve at half-maximal effect. The method in brief: as §1
Assay [8] can be described thus: P-glycoprotein substrates identified in KB-8-5-11 adenocarcinoma cell line, qHTS therapeutic library screen (AID 1346987). Also: nearly all actives have a fitted effect of over 65% in size. Also: potency is read from the fitted curve at half-maximal effect. A digest of the protocol:
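Luminescence from CellTiter-Glo, read 5 min after addition, quantified survival of KB-8-5-11 (P-gp-overexpressing) cells exposed to compounds for 72 h. AC50 was derived from concentration-response curves.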

A short description of assay [9]: P-glycoprotein substrates identified in KB-3-1 adenocarcinoma cell line, qHTS therapeutic library screen (AID 1346986). Also: nearly all actives have a fitted effect of over 60% in size.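 Also: potency is read from the fitted curve at half-maximal effect; potency is for cytotoxicity meaning loss of cell viability.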 A digest of the protocol:
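72 h cell-killing screen, 500 cells/well, CellTiter-Glo luminescence. Paired lines KB-3-1/KB-8-5-11; P-gp dependence checked by tariquidar co-treatment and HEK-293 MDR-19 versus empty-vector cells.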

Several values for one entry are separate records, joined by “and”; a condition that tells them apart may be missing. Equal values may be shown once. Results filed as inconclusive are left out. Activity calls are given as the source filed them. Unless noted, calls follow the shape of the dose curve; as a rule, active = well fitted curve in the direction sought with a large enough effect; inconclusive = small, poorly fitted or top-dose-only effect, or another doubt; inactive = no such curve, though single readings can be large; an effect the other way counts as inactive or inconclusive.

Regarding `C[C@H](CCC(=O)O)[C@H]1CCC2C3C[C@H](O)[C@@H]4C[C@H](O)CC[C@]4(C)C3CC[C@@]21C` (stereo not given in full), the viability (% of control) in [1] was 120%. For the same compound, the Potency entry in assay [2], in assay [3], in assay [4], in [5], in assay [6] and in assay [7] was “inactive” throughout. Besides, in assay [8], the Potency result was “inactive”.

For the compound `C[C@@H]1C(=O)O[C@H]2CC34[C@H]5C[C@@H](C(C)(C)C)C36[C@H](OC(=O)[C@@H]6O)O[C@@]4(C(=O)O5)[C@]21O` (stereo not given in full), the viability (% of control) in assay [1] stood at 69%. In addition, the Potency result in assay [2], in [3], in assay [4], in assay [5], in assay [6] and in assay [7] was “inactive” throughout. In assay [8], the Potency entry was “inactive”.

For `N=c1ccn2c(n1)O[C@H]1[C@@H](O)[C@@H](CO)O[C@H]12`, the viability (% of control) in assay [1] came to 11.2%. In assay [2], the Potency entry is “inactive”. Further, the Potency in [4] is 0.332 µM (active); in assay [5], 0.662 µM (active); in [6], 1.05 µM (active); in assay [7], 0.372 µM (active).

Regarding `Cc1cnc(Nc2ccc(N3CCN(C)CC3)cc2)nc1Nc1cccc(S(=O)(=O)NC(C)(C)C)c1`, the viability (% of control) in [1] turned out to be 1.93%. Moreover, the Potency result in [2] and in [3] was “inactive” each time. Also, the Potency in assay [4] is 2.64 µM (active); in [5] it was 2.64 µM (active); in [6] it was 2.09 µM (active); in [7] it was 2.35 µM (active); in assay [9], 3.26 µM (active); in assay [8], 11.8 µM (active) and 7.31 µM (active).

On to `c1cc(N[C@@H]2CCNC2)nc(-c2cnc3ccc(-c4cn[nH]c4)cn23)c1`, for which the viability (% of control) in [1] turned out to be 3.36%. Moreover, the Potency result in [2] and in assay [8] was “inactive” throughout. For the same compound, the Potency was 16.6 µM (active) in assay [4], 26.4 µM (active) in [5], 16.6 µM (active) in [6] and 23.5 µM (active) in assay [7].

As for `CS(=O)(=O)N1CCc2c(-c3cnc(N)nc3)nc(N3CCOCC3)nc21`, in assay [1], the viability (% of control) is 33.9%. Moreover, the Potency result in [2] and in assay [3] was “inactive” each time. Further, the Potency is 0.105 µM (active) in assay [4]; 0.59 µM (active) in [5]; 1.32 µM (active) in [6]; 0.296 µM (active) in [7]; 0.82 µM (active) in assay [9]; 1.3 µM (active) in assay [8].

In the case of `N#CC(=C(N)Sc1ccc(N)cc1)c1ccccc1C(F)(F)F`, in assay [1], the viability (% of control) came out at 57.2%. Also, the Potency result in assay [2] and in assay [8] was “inactive” each time. The Potency in [4] is 5.9 µM (active); in assay [5], 10.5 µM (active); in [6], 3.32 µM (active); in assay [7] it was 5.26 µM (active).

As to `CCCCCCCCCCCCc1ccc(S(=O)(=O)Nc2nncs2)cc1`, the viability (% of control) in [1] stood at 105%. In addition, the Potency result in assay [2], in assay [3], in assay [4], in assay [5], in [6] and in assay [7] was “inactive” each time. For the same compound, the Potency result in assay [9] and in [8] was “inactive” throughout.

Consider `CCNC(=O)Nc1ccc(-c2nc3c(c(N4CCOC[C@H]4C)n2)CCN(C2COC2)C3)cc1`, for which the viability (% of control) in assay [1] was 19.9%. In addition, the Potency entry in assay [2] and in assay [3] was “inactive” throughout. Moreover, the Potency in [4] was 1.05 µM (active); in assay [5], 0.935 µM (active); in assay [6], 1.05 µM (active); in [7] it was 0.935 µM (active); in [9] it was 0.58 µM (active); in assay [8], 1.84 µM (active).

Take `O=C(CN1C(=O)C2(CCCC2)NC[C@H]1c1cc(F)cc(F)c1)Nc1ccc2c(c1)C[C@@]1(C2)C(=O)Nc2ncccc21`: the viability (% of control) in assay [1] is 107%. The Potency entry in assay [2], in assay [3], in [4], in assay [5], in assay [6] and in assay [7] was “inactive” throughout. For the same compound, the Potency entry in [8] is “inactive”.

Turning to `CCC(C(=O)O)C1CCC(C)C(C(C)C(O)C(C)C(=O)C(CC)C2OC3(C=CC(O)[C@@]4(CC[C@](C)(C5CC[C@@](O)(CC)C(C)O5)O4)O3)C(C)CC2C)O1` (stereo not given in full), in assay [1], the viability (% of control) is 12.3%. For the same compound, the Potency entry in assay [2] and in [3] was “inactive” each time. For the same compound, the Potency in assay [4] was 1.18 µM (active); in assay [5] it was 1.48 µM (active); in assay [6], 0.833 µM (active); in assay [7] it was 2.64 µM (active).

`Cc1cc(O)c2c(c1)C(=O)c1cccc(O)c1C2=O`: the viability (% of control) in assay [1] is 94.6%. The Potency result in assay [2], in [3], in assay [4], in assay [5], in [6] and in [7] was “inactive” each time. Besides, in [8], the Potency entry is “inactive”.

With `O=C(Nc1ccc(Oc2ccnc3[nH]ccc23)c(F)c1)c1cccn(-c2ccc(F)cc2)c1=O`, in [1], the viability (% of control) amounted to 87.2%. Moreover, the Potency result in assay [2], in assay [4], in assay [6], in assay [7], in assay [9] and in assay [8] was “inactive” in each case.

As to `CC(C)c1cc(C(C)C)c(CC(=O)NS(=O)(=O)Oc2c(C(C)C)cccc2C(C)C)c(C(C)C)c1`, the viability (% of control) in assay [1] came to 60.9%. The Potency result in [2] is “inactive”. The Potency in assay [4] was 7.43 µM (active); in assay [5] it was 0.743 µM (active); in assay [6], 7.43 µM (active); in [8], 7.31 µM (active).

As for `C[N+](C)([O-])CCNc1ccc(NCC[N+](C)(C)[O-])c2c1C(=O)c1c(O)ccc(O)c1C2=O`, in assay [1], the viability (% of control) worked out at 19.7%. The Potency result in assay [2], in assay [3] and in [7] was “inactive” in each case. The figures for the Potency in assay [4], in [5] and in assay [6] were 18.7 µM (active), 16.6 µM (active) and 20.9 µM (active), respectively.

Consider `COc1cc(C=CC(=O)CC(=O)C=Cc2ccc(O)c(OC)c2)ccc1O`, for which the viability (% of control) in assay [1] was found to be 5.08% [at 92.2 µM]. Also, the Potency result in assay [2] and in assay [3] was “inactive” each time. In addition, the Potency in assay [4] was 7.62 µM (active); in assay [5], 21.5 µM (active); in assay [6], 6.05 µM (active); in assay [7], 12.1 µM (active); in assay [8], 48.1 µM (active).

Regarding `C#C[C@]1(O)CC[C@@H]2[C@@H]3CCC4=CC(=O)CC[C@@H]4[C@H]3CC[C@@]21CC`, the viability (% of control) in [1] was 114%. Further, the Potency result in assay [2], in assay [3], in [4], in [5], in assay [6] and in assay [7] was “inactive” throughout. Also, in [8], the Potency entry was “inactive”.

Take `COc1cc(C)c(C=CC(C)=CC=CC(C)=CC(=O)O)c(C)c1C`: in [1], the viability (% of control) came out at 94.9%. The Potency entry in [2], in assay [3], in [4], in assay [5], in assay [6] and in assay [7] was “inactive” in each case. For the same compound, the Potency entry in [9] and in [8] was “inactive” in each case.

For the origin of these results see PubChem BioAssay (NCATS).
